Results reported in PubChem BioAssay AID588676 (Johns Hopkins Ion Channel Center, 2011).
Screen size: about 310,000 compounds; about 3,900 (1.3%) were called active. This is one part of a sample in which actives are shown more often than they occur.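 How the source made its calls: active means calcium-response B-score plate-corrected more than 3 library SD below zero, starting fluorescence within 5 deviations, no agonist response on first addition; inactive means the rest.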

target: Mas-related G-protein coupled receptor member X1 (Homo sapiens) (UniProt Q96LB2); assay: antagonists of human MrgX1 receptor, primary screen, HEK293 cells, Fluo-4 calcium flux (AID 588676); conditions: Fluo-4, BAM8-22 antagonism, at 10 µM; hits give low values;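 on B-score: peak minus trough fluorescence over baseline after final BAM8-22 challenge near maximal dose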
Sequence (Q96LB2 whole entry, looked up): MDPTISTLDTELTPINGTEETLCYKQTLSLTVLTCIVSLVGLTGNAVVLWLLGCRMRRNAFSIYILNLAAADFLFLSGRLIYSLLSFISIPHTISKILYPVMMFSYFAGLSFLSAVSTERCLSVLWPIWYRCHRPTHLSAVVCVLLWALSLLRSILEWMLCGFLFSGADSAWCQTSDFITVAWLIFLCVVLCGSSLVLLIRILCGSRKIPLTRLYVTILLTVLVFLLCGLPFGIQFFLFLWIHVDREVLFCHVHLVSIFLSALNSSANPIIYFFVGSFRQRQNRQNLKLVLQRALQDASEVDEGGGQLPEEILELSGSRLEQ

Compound | B-score
CCCCCCCCCCOC(=O)Cn1c(COc2ccc(C)cc2)[n+](C)c2ccccc21 | -10.1 (active)
O=c1[nH]n2c(=O)c3c([nH]c2c1N=Nc1ccccc1)CCC3 | inactive
CC(C)Oc1ccc(C(CC(=O)N2CCOCC2)C(C)C)cc1 (stereo not drawn) | inactive
Cc1ccc(S(=O)(=O)n2cccc2CO)cc1 | inactive
O=C1CCC(C(=O)N2CCN(c3ccccc3Cl)CC2)CN1CC1CCCCC1 (stereo not drawn) | inactive
CC(Sc1cccc[n+]1[O-])C(=O)Nc1cccc(S(=O)(=O)N2CCOCC2)c1 (stereo not drawn) | inactive
CCCCn1c(=S)[nH]c2ccccc2c1=O | inactive
COc1cc(CCC(=O)OCC(=O)Nc2cccc(S(N)(=O)=O)c2)cc(OC)c1OC | inactive
CCC(C)c1ccccc1N1CC(C(=O)N2CCN(S(=O)(=O)c3ccc(F)cc3)CC2)CC1=O (stereo not drawn) | -7.31 (active)
COc1ccc(C(C)NC(=S)NC2CCCCC2)cc1OC (stereo not drawn) | inactive
COc1ccccc1NC(=S)N1CCC(NC(=O)C23CC4CC(CC(C4)C2)C3)CC1 | inactive
CN(C)C(=O)N=NC(=O)N(C)C | inactive
Nc1nc(-c2sc3nc4c(cc3c2N)CCCC4)nc(N2CCOCC2)n1 | inactive
Cc1cccc(N2CC(C(=O)Nc3ccccc3N3CCCC3)CC2=O)c1C (stereo not drawn) | inactive
Cc1ccccc1N1CCN(S(=O)(=O)c2ccc3ccccc3c2)CC1 | inactive
Cc1ccc(S(=O)(=O)N2CCN(C)CC2)cc1C(=O)NC1CCCCC1 | inactive
CCOC(=O)c1ccc(COC(=O)CCc2nc(-c3ccccc3)c(-c3ccccc3)o2)cc1 | inactive
Cn1sc(=O)c2cc(S(=O)(=O)NC3CC3)ccc21 | inactive
CN1CCN(c2ccccc2NC(=O)COc2ccc(C3CCCCC3)cc2)CC1 | inactive
COc1ccc(N2CCN(C(=O)c3cn(C)c4ccc(S(=O)(=O)N5CCOCC5)cc4c3=O)CC2)cc1 | inactive
S=C(NCc1ccco1)Nc1ccc2c(c1)OCCO2 | inactive
CCc1cc2c(NC(Cc3ccccc3)C(=O)O)ncnc2s1 (stereo not drawn) | inactive
COC(=O)c1sccc1NC(=O)CSc1ccccc1NS(=O)(=O)c1cc(Cl)ccc1Cl | inactive

Compound | B-score
CCOC(=O)C1CCN(C(=O)COC(=O)C2CCN(S(=O)(=O)c3ccc4c(c3)OCCO4)CC2)CC1 | inactive
O=C(Cc1ccccc1)Nc1cccc(C(=O)N/N=C/c2ccco2)c1 | -18.1 (active)
CCOc1ccc(CCNC(=O)COC(=O)c2ccc(F)c(S(=O)(=O)N3CCOCC3)c2)cc1OCC | -5.64 (active)
COc1cc2c(C(=O)N3CCN(C)CC3)c(CSc3ccccc3)n(C)c2cc1Br | inactive
Cc1ccc(S(=O)(=O)C(C#N)c2nc3ccccc3nc2N2CCCC2)cc1C (stereo not drawn) | -6.25 (active)
COC1=CCC2([N+](=O)[O-])CN(CC(=O)O)CC1([N+](=O)[O-])C2 (stereo not drawn) | -5.87 (active)
CCN1CCN(CCNC(=O)c2ccc(/C=C3/Sc4ccccc4N(Cc4cccc(C)c4)C3=O)cc2)CC1 | -7.53 (active)
Cc1c(Br)c([N+](=O)[O-])nn1CC(=O)Nc1sc2c(c1C(=O)OC(C)C)CCC(C)C2 (stereo not drawn) | inactive
Cc1ccc(Cc2cnc(N)s2)o1 | -6.78 (active)
O=C(C[C@H]1C(=O)N(c2ccc(F)c(F)c2)C[C@@H]1Cc1ccccc1)Nc1ccccc1 | inactive
Cc1cc(N2CCN(S(=O)(=O)c3ccc(C)c(C)c3)CC2)c2ccccc2n1 | inactive
CC(C)OCCCNc1ncnc2c1[nH]c1ccc(F)cc12 | -12 (active)
Cc1nnc(SCC(=O)N2CCOCC2)[nH]c1=O | inactive
NC(=O)c1cc(S(=O)(=O)N2CCCC2)ccc1OCc1ccc(F)cc1 | inactive
CCOc1ccc(CCNC(=O)C2CCN(c3ccc(N4CCOCC4)nn3)CC2)cc1OCC | inactive
CCCN1C2CCCC1CC(NC(=O)NC13CC4CC(CC(C4)C1)C3)C2 (stereo not drawn) | inactive
COC(=O)c1sccc1NS(=O)(=O)c1ccc(F)cc1F | -4.66 (active)
[O-][n+]1onc2c1CCc1[nH]c(-c3ccccc3)nc1-2 | inactive
CCc1nn(CC(=O)N2CCN(c3cc(C)ccc3C)CC2)c(=O)c2cc3occc3n12 | inactive
COc1cc(-c2c(-c3ccc4c(c3)OCO4)noc2C)ccc1F | inactive
O=C(COc1nsnc1N1CCOCC1)Nc1ccccc1Cl | inactive
CCC(C)(C)NC(=O)CN(C(=O)CCC(=O)Nc1nccs1)c1ccc2c(c1)OCO2 | inactive
COc1cc(NC(=O)CN2C(=O)NC(C)(c3ccc(OC(F)F)cc3)C2=O)cc(OC)c1OC (stereo not drawn) | inactive

Compound | B-score
CCc1cc2c(SCC(=O)Nc3ncc(Cl)c(C)c3Cl)ncnc2s1 | -4.97 (active)
O=C(NCCc1ccc(Cl)cc1)C1CC(=O)N(C2CCCCC2)C1 (stereo not drawn) | inactive
N#CC1=C(N)Oc2c(sc3ccccc23)C1c1ccco1 (stereo not drawn) | -4.64 (active)
CCCOc1ccc(N2C(=O)CC(N(CCc3ccc(S(N)(=O)=O)cc3)C(C)=O)C2=O)cc1 (stereo not drawn) | inactive
CCOC1CCCCC1NS(=O)(=O)c1ccc(Cl)cc1 (stereo not drawn) | -6.36 (active)
c1ccc(-c2[nH]ncc2-c2nc3ccccc3[nH]2)cc1 | -5.86 (active)
COc1ccc(-n2nc3c(N4CCC(C(=O)NCc5ccccc5)CC4)nnc(C)c3c2C)cc1 | inactive
CC(=O)Nc1ccc(NC(=O)COc2ccc(S(=O)(=O)NC(C)c3ccccc3)cc2)cc1 (stereo not drawn) | inactive
CCCOC(=O)c1c(NC(=O)c2cnn3c2NC(c2ccccc2)CC3C(F)(F)F)sc2c1CCCC2 (stereo not drawn) | inactive
CCCCCCCCC(=O)NCCOc1ccccc1 | inactive
N#CC1=C(N)C(C#N)(C#N)[C@H](c2ccsc2)[C@H]2COCC=C12 | inactive
Cc1c(CC(=O)NCC(=O)NCC(=O)O)c(=O)oc2cc3oc4c(c3cc12)CCCC4 | inactive
CS(=O)(=O)Nc1ccccc1N=C(c1ccccc1)c1ccccc1 | inactive
O=C(O)c1ccc2c(c1)C(=O)N(NC(=O)c1ccc(O)cc1)C2=O | inactive
CN(CCc1ccccn1)C(=O)CCC1CCCN(Cc2ccccc2OC(F)F)C1 (stereo not drawn) | inactive
O=C(CSc1nnc2n1CCCN2)c1ccccc1 | inactive
COc1ccccc1C(=O)N/C(=C/c1ccco1)C(=O)Nc1ccc(C(=O)O)cc1 | inactive
Cc1nn(C)c(C)c1Sc1ccccc1N | inactive
Cc1ccc(OCc2nc3ccccc3n2C)cc1 | inactive
CCCCc1nc2ccccc2c(=O)n1NC(=O)c1c(O)c2cccc3c2n(c1=O)CC3 | inactive
O=C(CN1CCN(c2ccccn2)CC1)NCc1cccs1 | inactive
Cc1ccnc(NC(=O)Cn2ccc([N+](=O)[O-])n2)c1 | inactive
